# Results reported in the supplement of paper PMC3150612.
# ± gives the standard deviation of the averaged measurements.
# How the values were obtained:
# Drosophila melanogaster [1] = assay: olfactory response index (dipstick assay) (fraction of flies (RI; 1 aversion, 0.5 indifferent, 0 attraction)); higher = stronger aversion to the odorant; conditions: odorant concentration: 1% v/v, male
# Drosophila melanogaster [2] = assay: as above; conditions: odorant concentration: 1% v/v, female
# [3] = genotype (tubulin-GAL4 x UAS-RNAi line; control = progenitor): A5
# [4] = genotype (tubulin-GAL4 x UAS-RNAi line; control = progenitor): control
# [5] = genotype (tubulin-GAL4 x UAS-RNAi line; control = progenitor): obp 18a
# [6] = genotype (tubulin-GAL4 x UAS-RNAi line; control = progenitor): obp 22a
# [7] = genotype (tubulin-GAL4 x UAS-RNAi line; control = progenitor): obp 28a
# [8] = genotype (tubulin-GAL4 x UAS-RNAi line; control = progenitor): obp 56a
# [9] = genotype (tubulin-GAL4 x UAS-RNAi line; control = progenitor): obp 56c
# [10] = genotype (tubulin-GAL4 x UAS-RNAi line; control = progenitor): obp 56f
# [11] = genotype (tubulin-GAL4 x UAS-RNAi line; control = progenitor): obp 57a
# [12] = genotype (tubulin-GAL4 x UAS-RNAi line; control = progenitor): obp 57b
# [13] = genotype (tubulin-GAL4 x UAS-RNAi line; control = progenitor): obp 58c
# [14] = genotype (tubulin-GAL4 x UAS-RNAi line; control = progenitor): obp 59a
# [15] = genotype (tubulin-GAL4 x UAS-RNAi line; control = progenitor): obp 83a
# [16] = genotype (tubulin-GAL4 x UAS-RNAi line; control = progenitor): obp 83c
# [17] = genotype (tubulin-GAL4 x UAS-RNAi line; control = progenitor): obp 93a
# [18] = genotype (tubulin-GAL4 x UAS-RNAi line; control = progenitor): obp 99b
# [19] = genotype (tubulin-GAL4 x UAS-RNAi line; control = progenitor): obp 56h
smiles,measurement,setting,value
O=Cc1ccccc1 [benzaldehyde],olfactory response index,Drosophila melanogaster [1]; [3],0.725 ± 0.049
same,olfactory response index,Drosophila melanogaster [1]; [4],0.83 ± 0.13
same,olfactory response index,Drosophila melanogaster [1]; [5],0.53 ± 0.1
same,olfactory response index,Drosophila melanogaster [1]; [6],0.467 ± 0.074
same,olfactory response index,Drosophila melanogaster [1]; [7],0.621 ± 0.14
same,olfactory response index,Drosophila melanogaster [1]; [8],0.418 ± 0.068
same,olfactory response index,Drosophila melanogaster [1]; [9],0.522 ± 0.14
same,olfactory response index,Drosophila melanogaster [1]; [10],0.656 ± 0.11
same,olfactory response index,Drosophila melanogaster [1]; [11],0.547 ± 0.17
same,olfactory response index,Drosophila melanogaster [1]; [12],0.636 ± 0.024
same,olfactory response index,Drosophila melanogaster [1]; [13],0.702 ± 0.035
same,olfactory response index,Drosophila melanogaster [1]; [14],0.739 ± 0.0092
same,olfactory response index,Drosophila melanogaster [1]; [15],0.591 ± 0.15
same,olfactory response index,Drosophila melanogaster [1]; [16],0.557 ± 0.023
same,olfactory response index,Drosophila melanogaster [1]; [17],0.537 ± 0.042
same,olfactory response index,Drosophila melanogaster [1]; [18],0.299 ± 0.13
same,olfactory response index,Drosophila melanogaster [1]; [19],0.555 ± 0.12
same,olfactory response index,Drosophila melanogaster [2]; [3],0.8108 ± 0.005
same,olfactory response index,Drosophila melanogaster [2]; [4],0.694 ± 0.053
same,olfactory response index,Drosophila melanogaster [2]; [5],0.534 ± 0.029
same,olfactory response index,Drosophila melanogaster [2]; [6],0.708 ± 0.24
same,olfactory response index,Drosophila melanogaster [2]; [7],0.757 ± 0.076
same,olfactory response index,Drosophila melanogaster [2]; [8],0.683 ± 0.17
same,olfactory response index,Drosophila melanogaster [2]; [9],0.645 ± 0.031
same,olfactory response index,Drosophila melanogaster [2]; [10],0.75 ± 0.058
same,olfactory response index,Drosophila melanogaster [2]; [11],0.839 ± 0.059
same,olfactory response index,Drosophila melanogaster [2]; [12],0.748 ± 0.087
same,olfactory response index,Drosophila melanogaster [2]; genotype (tubulin-GAL4 x UAS-RNAi line; control = progenitor): obp 58b,0.753 ± 0.048
same,olfactory response index,Drosophila melanogaster [2]; [13],0.795 ± 0.051
same,olfactory response index,Drosophila melanogaster [2]; [14],0.863 ± 0.051
same,olfactory response index,Drosophila melanogaster [2]; [15],0.663 ± 0.16
same,olfactory response index,Drosophila melanogaster [2]; [16],0.797 ± 0.16
same,olfactory response index,Drosophila melanogaster [2]; [17],0.738 ± 0.11
same,olfactory response index,Drosophila melanogaster [2]; [18],0.379 ± 0.16
same,olfactory response index,Drosophila melanogaster [2]; [19],0.726 ± 0.091
